Results filed as inconclusive are left out. Calls of active or inactive are those of the source. Calls come from the whole dose curve.
target: Thyrotropin receptor (Homo sapiens) (UniProt P16473); test: qHTS assay to identify small molecule antagonists of the thyroid stimulating hormone receptor (TSHR) signaling pathway (AID 1259385); conditions: TSHR-HEK293 cAMP HTRF, TSH-stimulated antagonist mode; series mostly up to 92.4 µM; activity change, negative = inhibition: at the top concentration; note: nearly all actives have a fitted effect of over 20% in size
Sequence (P16473 whole entry, looked up): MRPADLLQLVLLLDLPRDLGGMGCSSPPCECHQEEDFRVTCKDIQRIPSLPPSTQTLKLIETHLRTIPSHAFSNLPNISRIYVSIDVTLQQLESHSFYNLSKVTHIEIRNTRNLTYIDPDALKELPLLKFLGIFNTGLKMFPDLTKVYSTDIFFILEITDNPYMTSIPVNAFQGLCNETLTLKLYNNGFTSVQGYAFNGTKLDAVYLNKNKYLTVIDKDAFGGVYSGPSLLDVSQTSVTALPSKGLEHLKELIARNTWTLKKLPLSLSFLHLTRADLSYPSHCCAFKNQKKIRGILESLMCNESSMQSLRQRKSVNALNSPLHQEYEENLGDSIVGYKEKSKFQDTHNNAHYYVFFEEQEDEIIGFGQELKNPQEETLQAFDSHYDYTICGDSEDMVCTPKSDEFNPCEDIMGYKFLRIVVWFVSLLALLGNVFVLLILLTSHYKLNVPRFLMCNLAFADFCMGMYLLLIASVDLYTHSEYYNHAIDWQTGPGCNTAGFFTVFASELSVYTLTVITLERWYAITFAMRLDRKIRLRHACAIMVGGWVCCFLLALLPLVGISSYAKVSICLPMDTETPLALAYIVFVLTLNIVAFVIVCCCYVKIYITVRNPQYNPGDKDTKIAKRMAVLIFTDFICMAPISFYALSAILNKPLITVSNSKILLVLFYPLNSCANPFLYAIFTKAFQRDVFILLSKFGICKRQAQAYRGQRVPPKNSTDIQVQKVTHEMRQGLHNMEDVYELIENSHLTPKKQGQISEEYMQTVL
Excerpt: U.S. Tox21 Program National Center for Advancing Translational Sciences [NCATS] NIH Chemical Genomics Center [NCGC] U.S. Environmental Protection Agency [EPA] National Institutes of Environmental Health Sciences [NIEHS] National Toxicology Program [NTP] U.S. Food and Drug Administration [FDA] Tox21 Assay Overview: TSHR is the receptor for thyrotropin (thyroid stimulating hormone or TSH), a member of the glycoprotein hormone family. TSH is released by the anterior pituitary gland and is the main regulator of thyroid gland growth and development. Upon binding circulating thyrotropin, a G-protein signal cascade activates adenylyl cyclase and […] cAMP concentration is increased. cAMP is a key second messenger involved extensively in cellular signal transduction pathways associated with the majority of G-protein coupled receptors (GPCRs). The activation of these GPCRs by neurotransmitters, lipids, nucleotides, peptides and hormones results in the activation or the inhibition of plasma membrane-bound adenylate cyclase through heterotrimeric G-proteins. A cell-based TSHR assay can be used to screen chemical compounds that modulate TSHR either in agonist or antagonist mode.
Tox21 Assay Protocol Summary: TSHR-Hek293 cells were dispensed at 800 cells/4uL/well in 1536-well white plates using a Multidrop dispenser. After the assay plates were incubated at a 37C/5% CO2 incubator for 18 hrs, 23 nL of compounds dissolved in DMSO, positive controls or DMSO only was transferred to the assay plate by a pin tool, followed by 1 ul medium containing Ro20-1724. For the antagonist mode screening, 1 uL of TSH was added on the top of the cell/compound mixtures to achieve a final agonist concentration of 1.5 ng/mL. After 30 min of incubation at room temperature, 2.5 ul/well of cAMP-d2 and 2.5 ul/well of anti-cAMP-cryptate were added respectively into the assay plates using a Flying Reagent Dispenser. The plates were incubated at room temperature for 1 hr. The fluorescence intensity in the plates was measured using an Envision plate reader. Each test compound was measured at 15 concentrations and in triplicates.
% is set by controls: 0 for no effect and ±100 for the full control effect; potency is the fitted concentration of half-maximal effect.

Structure (SMILES)	activity change, negative = inhibition	Potency
CC(C)(C)Cl	1.2% (inactive)	
CCCCCCCCO[C@@H]1O[C@H](CO)[C@@H](O)[C@H](O)[C@H]1O	-0.944% (inactive)	
CCCCCCOC(=O)NC(=N)c1ccc(NCc2nc3cc(C(=O)N(CCC(=O)OCC)c4ccccn4)ccc3n2C)cc1		29.8 µM (active)
CCCCCCCC#N	0.0215% (inactive)	
C=C(C)C(=O)OCCO	0.131% (inactive)	
O=C(O)C(S)C(S)C(=O)O (stereo not given)	-0.509% [at 42.5 µM] (inactive)	
CN1CCN(C(c2ccccc2)c2ccccc2)CC1	-1.71% [at 42.5 µM] (inactive)	
CC(COCCO)OCCO (stereo not given)	0.153% (inactive)	
OCCN1CCN(CCCN2c3ccccc3C=Cc3ccccc32)CC1	-3.91% [at 42.5 µM] (inactive)	
CCCCC	-3.3% (inactive)	
Cc1cccc(Nc2ccccc2)c1	-1.38% (inactive)	
CC(CC=O)c1ccccc1 (stereo not given)	1.02% (inactive)	
CN(C)c1ccc(C(c2ccccc2)c2ccc(N(C)C)cc2)cc1	-5.43% (inactive)	
NC(N)=NCCC[C@H](N)C(=O)O	-0.191% [at 8.39 µM] (inactive)	
NS(=O)(=O)c1ccc(N2CCCCS2(=O)=O)cc1	2.42% [at 42.5 µM] (inactive)	
CN(C)CCOC(c1ccccc1)c1ccc(Br)cc1 (stereo not given)	-4.77% [at 42.5 µM] (inactive)	
CCC(C)c1cc(C(C)(C)C)c(O)c(C(C)(C)C)c1 (stereo not given)	2.65% (inactive)	
C[C@@H]1C[C@H]2O[C@@]3(O[C@@H]2C(C)(C)O)[C@H](O)[C@@]2(C)[C@@H]4CC[C@H]5C(C)(C)[C@@H](O[C@@H]6OC[C@@H](O)[C@H](O)[C@H]6O)CC[C@@]56C[C@@]46CC[C@]2(C)[C@@H]13	3.31% [at 42.5 µM] (inactive)	
Cc1cccc(C)c1OCC(=O)N[C@@H](Cc1ccccc1)[C@@H](O)C[C@H](Cc1ccccc1)NC(=O)[C@H](C(C)C)N1CCCNC1=O	0.878% [at 42.5 µM] (inactive)	
CC1=CCCC(C)(C)C12CCC(C)O2 (stereo not given)	8.7% (inactive)	

Structure (SMILES)	activity change, negative = inhibition	Potency
CC(C)(O)c1ccc(CNC(=O)c2cccnc2Oc2ccc(F)cc2)cc1	-0.486% (inactive)	
O=P(O)(OCc1ccccc1)OCc1ccccc1	1.17% (inactive)	
CCCCCCCC/C=C\CCCCCCCC(=O)OCC	0.369% (inactive)	
C1CCCNCCC1	0.6% (inactive)	
O=S(=O)(Oc1ccc(Cl)cc1)c1ccccc1	-2% (inactive)	
CC1(c2ccccc2)OC(C(=O)O)=CC1=O (stereo not given)	0.288% [at 42.5 µM] (inactive)	
CNCCCN1c2ccccc2CCc2ccccc21		29.8 µM (active)
O=[N+]([O-])c1ccc(NCCO)c(OCCO)c1	-2.66% (inactive)	
CCCCCCCCCCCC(=O)OC[C@@H](O)[C@H]1OC[C@H](OCCO)[C@H]1OCCO	0.797% (inactive)	
CC[N+](C)(CC)CCOC(=O)C(O)(c1ccccc1)C1CCCCC1 (stereo not given)	-0.451% [at 42.5 µM] (inactive)	
CCCCOC(=O)CCCCCCCC(=O)OCCCC	0.368% (inactive)	
CCOC(=O)COC(=O)c1cc(Oc2ccc(C(F)(F)F)cc2Cl)ccc1[N+](=O)[O-]	1.24% (inactive)	
CN1Cc2cc(C(=O)N3CCC(C4CCNCC4)CC3)ccc2NC(CC(=O)O)C1=O (stereo not given)	1.62% [at 42.5 µM] (inactive)	
c1cc(CCCc2ccncc2)ccn1	0.347% (inactive)	
C[C@@H](c1ncncc1F)C(O)(Cn1cncn1)c1ccc(F)cc1F (stereo not given in full)	-0.758% [at 42.5 µM] (inactive)	
C=C1C(=C/C=C2\CCC[C@]3(C)[C@@H]([C@H](C)/C=C/[C@@H](O)C4CC4)CC[C@@H]23)C[C@@H](O)C[C@@H]1O	5.4% [at 42.5 µM] (inactive)	
O=C(O)c1ccccc1Cl	-3.74% (inactive)	
COc1cc(C(=O)OCCCN2CCCN(CCCOC(=O)c3cc(OC)c(OC)c(OC)c3)CC2)cc(OC)c1OC	-3.89% [at 42.5 µM] (inactive)	
COC(=O)C1=C(C)NC(COC(N)=O)=C(C(=O)OC(C)C)C1c1cccc(Cl)c1Cl (stereo not given)	-8.82% [at 42.5 µM] (inactive)	
C=CC(=O)OCCOCCOCCOCCOC(=O)C=C		inactive
